High-throughput results (PubChem)
Sampled rows, rich in hits. Any-hit rate of the full collection: about 1.8%.
LGR2 inh – inhibitors of bursicon-induced LGR2 CRE-luciferase signal, primary screen, cell-based, HEK293, CRE-luciferase reporter, bursicon stimulation | Drosophila bursicon receptor LGR2 (rickets) | bursicon-stimulated, 4 h | inhibition, % at 9.99 µM | 380,000 tested, 0.35% active | AID 720647, 2013;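 active = drop in luminescence signal, shown as inhibition above about 50% in the replicate tests, limit read from the data, passing the limit was not always enough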;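 note: agonist challenge used bursicon conditioned medium at about half maximal strength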
EWS-Fli inh – EWS/Fli-driven NR0B1 reporter inhibitors, primary screen, A673 cells, NR0B1 luciferase, luminescence, MLPCN library. inhibition, % at 12.6 µM. viability-normalised. 350,000 tested, 0.67% active;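 active = mean inhibition of at least 50% after viability correction, with every replicate also passing that limit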;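 note: firefly luciferase signal divided by Alamar Blue viability fluorescence both relative to DMSO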
GSIS activator – GLuc luminescence reporter in INS-1E cells, primary screen for activators of glucose-dependent secretion of insulin | INS-1E GLuc reporter insulin secretion, 2-3 h | activation, % at 16.6 µM | 370,000 tested, 0.61% active | AID 743287, 2014;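 active = lowest replicate activation of at least 40%, so every replicate reaches that level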;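 note: 0% = median of neutral control wells and 100% = median of IBMX positive control wells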
RAD54 inh – inhibitors of human RAD54 branch migration, primary screen, biochemical, fluorescence, single point; RAD54 Holliday junction branch migration, FAM/BHQ fluorescence; 360,000 tested, 0.14% active; inhibition, % at 10.4 µM; DNA repair and recombination protein RAD54-like (Homo sapiens), Q92698;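 active = mean normalized replicate activity at least 40 and at least half of replicates scoring 40 or more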;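 note: 0% = median of neutral control wells and 100% = median of positive control wells; inhibitors cause a drop in the FAM fluorescence signal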
RAD52 anneal inh – RAD52 DNA annealing inhibitors, primary screen, biochemical, FRET, single point, set 2; DNA repair protein RAD52 homolog (Homo sapiens), P43351; recombinant RAD52 DNA annealing, FRET fluorescence; 360,000 tested, 0.46% active; inhibition, % at 18.7 µM;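 active = every replicate showing at least 50% inhibition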
Target sequence (P43351 whole entry, looked up): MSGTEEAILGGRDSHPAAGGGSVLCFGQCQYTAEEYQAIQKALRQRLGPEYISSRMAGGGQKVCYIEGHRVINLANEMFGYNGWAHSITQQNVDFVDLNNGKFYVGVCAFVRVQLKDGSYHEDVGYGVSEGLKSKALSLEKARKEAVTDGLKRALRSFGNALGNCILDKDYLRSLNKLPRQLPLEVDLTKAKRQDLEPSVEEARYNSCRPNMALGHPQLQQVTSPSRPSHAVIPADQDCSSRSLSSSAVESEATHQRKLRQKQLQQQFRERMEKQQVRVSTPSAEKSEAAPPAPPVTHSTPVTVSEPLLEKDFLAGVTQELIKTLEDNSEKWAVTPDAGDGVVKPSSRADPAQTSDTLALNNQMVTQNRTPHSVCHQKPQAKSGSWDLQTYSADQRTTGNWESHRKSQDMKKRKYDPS
F508del corr – F508del CFTR correction, initial screen, CFBE line, single point; CFBE cells, YFP halide quenching; stimulated with forskolin plus potentiator P3; % fluorescence drop versus neutral controls; 350,000 tested, 0.36% active; activity (quench increase), % at 7.58 µM;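 active = mean added fluorescence quench of at least 8% versus neutral control, with both replicates also reaching 8%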;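 note: cells transiently co-express mutant CFTR-F508del with the halide-sensitive YFP; corrector assay measuring rescue of mutant channel to the surface after 24 h compound exposure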
Starred values were filed as active, the others as inactive; i = inactive; ? = inconclusive; / = no result given.

SMILES	LGR2 inh	EWS-Fli inh	GSIS activator	RAD54 inh	RAD52 anneal inh	F508del corr
COC(=O)C12OCC34C(CC5C(C)=C(O)C(=O)CC5(C)C3C(O)C1O)OC(=O)C(OC(=O)C=C(C)C)C24 (stereo not drawn)	100*	44	-33	/	4	-8
CCC1=Nc2cc(C(=O)NCc3ccco3)ccc2Sc2ccc(Cl)cc21	9	/	21	/	/	/
O=C1/C(=C\c2ccc(Cl)c(Cl)c2)CN(C(=O)CCN2CCOCC2)C/C1=C/c1ccc(Cl)c(Cl)c1	91*	56*	136*	/	-106	-5
COc1ccc(CCN(C)C(=O)COc2ccc(C(=O)c3ccccc3)cc2)cc1OC	-2	-5	7	5	-7	1
O=c1cc(-c2ccccc2)[nH]c2ccc(F)cc12	5	58*	/	0	-1	8.6*
Cc1ccc(OCC(=O)NNC(=O)CCC(=O)Nc2ccc(C)cc2C)cc1	28	/	57*	-11	/	/
Cc1cc(NC(=O)CN2C(=O)NC3(CCCCC3C)C2=O)no1 (stereo not drawn)	3	/	9	/	/	/
O=C1N/C(=N/c2ccccn2)SC1Cc1ccccc1 (stereo not drawn)	-6	/	-10	-12	/	/
CCS(=O)(=O)N1CCN(S(=O)(=O)c2ccccc2)CC1	/	/	/	8	/	/
CC(C)NC(=O)N(C)C[C@@H]1Oc2ccc(NC(=O)CCCN(C)C)cc2CC(=O)N([C@@H](C)CO)C[C@H]1C	-8	-8	6	9	-28	-4
CCOc1ccc(CCNC(=O)COC(=O)/C=C/c2ccc(OC)c(OC)c2)cc1OCC	-5	/	3	-1	-6	1
Cc1cccc(OCC(=O)Nc2cc(NC(=O)COc3cccc(C)c3C)cc(C(=O)O)c2)c1C	17	12	3	2	-16	-2
CC1CN(c2ncc(/C=N/NC(=O)c3ccccc3O)s2)CC(C)O1 (stereo not drawn)	-10	4	-9	7	-3	0
Cc1cc(C)c(NC(=O)COC(=O)COc2ccc3c(C)cc(=O)oc3c2)c(Cl)c1	5	7	/	-1	-11	0
CN1CCCCN2[C@H](CO)[C@H](c3ccc(-c4ccccc4)cc3)[C@H]2C1	12	-10	0	3	9	-3
Cc1ccc(C2=NOC(=O)/C2=C\C=C\c2ccccc2)cc1	26	54*	-4	-7	-110	-6
Fc1cccc(-c2ccc(C3[C@H]4CNC[C@@H]3N4Cc3ccccc3F)cc2)c1 (stereo partly drawn)	-5	-4	63	/	60*	-2
COc1ccccc1N1CCN(C(=O)c2ccc(-c3ccc(Cl)cc3)o2)CC1	-2	49	-21	0	-25	9.4*
CSc1nc(N)n2nc(C)cc2n1	3	-7	1	/	5	-2
O=C(c1ccc2ccccc2c1)N1CCN(Cc2ccccc2)CC1	-43	-71	-32	11	-29	11*
COC(=O)C[C@@H]1CC[C@@H]2[C@H](COc3ccc(NC(=O)Nc4ccccc4C)cc3C(=O)N2C)O1	14	-8	-2	7	-3	-1
CCOC(=O)c1cnc2c([N+](=O)[O-])cnn2c1C	14	0	9	2	-7	1
CCOc1ccc(-c2noc(CCC(=O)NC)n2)cc1OCC	/	/	56*	2	/	/
Cc1cccc(C(=O)NNC(=O)c2c(O)c3ccccc3n(C)c2=O)c1	33	15	-24	-4	-1	0
O=C(C1=C(O)C(=O)N(CC2CCCO2)C1c1ccc(Cl)cc1)c1ccco1 (stereo not drawn)	-3	-6	21	-6	-5	-3
Nc1ccn([C@@H]2O[C@H](CO)[C@@H](O)[C@@H]2O)c(=O)n1	3	43	-2	-1	-2	19*
Cc1ccccc1-c1ccc([C@H]2[C@@H](CO)N3CCCCN(C(=O)Nc4cccc(F)c4)C[C@H]23)cc1	/	67*	/	-28	10	-3
CS(=O)(=O)N(Cc1ccc(Cl)cc1)c1ccc(C(=O)Nc2cccnc2)cc1	/	/	/	-2	/	/
O=C1CSC(c2cccc(O)c2)N1Cc1ccccc1 (stereo not drawn)	-7	13	42*	/	-13	-1
COC(=O)c1cc(=O)n(Cc2ccc3c(c2)OCO3)c(=Nc2ccc(F)cc2)s1	?	0	/	8	-8	-4
